Measured values from PubChem BioAssay.

tested on: Chordin-like protein 2 (CHRDL2); experiment: compounds binding chordin-like 2 – biochemical, small-molecule microarray, 635 nm fluorescence, primary screen (AID 1126); conditions: fluorescence 635 nm, higher = more signal;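 also: printed compound slides probed with Chrdl2 protein at 4 µg/mL for 1 h at 4 C; score merges 667 nm emission intensity with signal to noise over three replicate slides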

SMILES	composite z-score
COCCOC(=O)N1C(=O)[C@@]2(c3ccccc31)[C@H](c1ccc(O)cc1)N1[C@H](c3ccccc3)[C@H](c3ccccc3)OC(=O)[C@H]1[C@@H]2C(=O)Nc1nc2ccccc2s1	-0.172
NC(=O)NCC#Cc1ccc2c(c1)[C@]1(C(=O)N2)[C@H](C(=O)Nc2nc3ccccc3s2)[C@H]2C(=O)O[C@H](c3ccccc3)[C@H](c3ccccc3)N2[C@@H]1c1ccccc1OCCO	0.277
COCCOC(=O)N1C(=O)[C@@]2(c3ccccc31)[C@H](c1ccccc1OCCO)N1[C@H](c3ccccc3)[C@H](c3ccccc3)OC(=O)[C@H]1[C@@H]2C(=O)N1CCN(c2ncccn2)CC1	0.0792
COC(=O)[C@@]1(Cc2ccc(F)cc2)[C@H]2c3cc(C(=O)N4CCCC4)n(CCCNc4ncc(C(F)(F)F)cc4Cl)c3C[C@H]2CN1C(=O)c1ccccc1	0.197
CC(C)C[C@@H]1NC(=O)[C@@H]2C[C@H](C(=O)NCc3ccc(F)cc3)[C@H](c3cccc(OCCO)c3)N2C1=O	0.915
C=CCC(OC(C)=O)[C@@H]1[C@@H](N(Cc2cc3ccccc3o2)C(=O)c2cccc3ccccc23)c2cc(OCCCO)ccc2N1C(=O)c1ccc(-c2ccccc2)cc1 (stereo not given in full)	0.107
C#C[C@H](O[Si](C#Cc1ccc(Oc2ccccc2)cc1)(C(C)C)C(C)C)c1ccccc1	0.662
O=C1N[C@@H](Cc2ccccc2)C(=O)N2[C@@H]1C[C@@H](C(=O)O)[C@H]2c1cccc(OCCO)c1	0.992
COCCCNC(=O)[C@@]1(C)c2ccccc2C(=O)N(C(C)C)[C@H]1c1ccc(CO)cc1	1.08
C=CCN1C(=O)[C@@]2(Cc3ccccc31)N=C(c1ccc(OCCCO)cc1)O[C@H]2c1ccccc1	0.885
CN(C)CCCCCCNC(=O)[C@H]1C[C@H]2C(=O)N[C@@H](CCCCN)C(=O)N2[C@H]1c1cccc(OCCO)c1	1.46
COc1cc2c(cc1OC)CN(C(=O)[C@H]1[C@@H]3C(=O)O[C@@H](c4ccccc4)[C@@H](c4ccccc4)N3[C@@H](c3ccc(O)cc3)[C@]13C(=O)Nc1ccccc13)CC2	0.139
C=CC1(C(=O)OC)CC=C(C(=O)OC)CC1 (stereo not given)	0.556
CCCC=C(CCC)[C@@H](NC(=O)c1cccs1)c1ccc(C(F)(F)F)cc1	-0.595
C=CCNC(=O)[C@@H]1[C@H]2C(=O)O[C@H](c3ccccc3)[C@H](c3ccccc3)N2[C@H](c2ccccc2OCCO)[C@@]12C(=O)N(C(=O)OCCOC)c1ccccc12	0.66
COC(=O)C[C@H]1O[C@]2(C(=O)N(C)c3ccccc32)[C@@H](C)[C@@H]1[Si](C)(C)F	0.592
C=CCOC(=O)[C@@H]1[C@H]2C(=O)O[C@H](c3ccccc3)[C@H](c3ccccc3)N2[C@H](c2ccc(OCCOC(=O)[C@@H]3C[C@@H]4C(=O)NCC(=O)N4[C@@H]3c3ccc(O)cc3)cc2)[C@@]12C(=O)Nc1ccc(I)cc12	1.03
COc1ccc(CCNC(=O)[C@@]2(C)c3ccccc3C(=O)N(C(C)C)[C@H]2c2ccc(CO)cc2)cc1	0.397

SMILES	composite z-score
C=C(CC1([C@@H](NP(=O)(c2ccccc2)c2ccccc2)[C@H]2C[C@@H]2CCCC)CC1)c1ccccc1	-0.874
COC(=O)[C@H](Cc1ccccc1)N1CC2=C[C@@H](C3CC3)n3c(=O)n(C)c(=O)n3[C@H]2[C@@H]1[C@@H](O)Cc1ccccc1	0.162
C=C(/C(=C/C[C@H](OC(C)=O)c1ccc(CO)o1)c1cc(C(=O)OC)ccc1OC)C(C)C	-0.649
[N-]=[N+]=Nc1ccccc1[C@H]1OC(c2ccc(OCCCO)cc2)=N[C@@]1(CCS(=O)(=O)c1ccccc1)C(N)=O	0.0869
COc1cc2c(cc1OC)CN(C(=O)[C@@H]1[C@H]3C(=O)O[C@H](c4ccccc4)[C@H](c4ccccc4)N3[C@H](c3ccccc3OCCO)[C@@]13C(=O)Nc1ccc(C#CCCO)cc13)CC2	0.352
C[N+](C)(C)CCCCNC(=O)[C@@H]1C[C@@H]2C(=O)N[C@@H](Cc3ccccc3)C(=O)N2[C@@H]1c1cccc(OCCO)c1	1.04
COCCOC(=O)N1C(=O)[C@@]2(c3cc(C#CCC(C(=O)OC)C(=O)OC)ccc31)[C@H](C(=O)Nc1nc3ccccc3s1)[C@H]1C(=O)O[C@H](c3ccccc3)[C@H](c3ccccc3)N1[C@@H]2c1ccccc1OCCO	-0.0859
CCC[C@@H]1C[C@@]1(CCC)[C@@H](NS(=O)(=O)c1cccc2cccnc12)c1ccc(Cl)cc1	-0.955
C=CCNC(=O)[C@@H]1[C@H]2C(=O)O[C@H](c3ccccc3)[C@H](c3ccccc3)N2[C@H](c2ccc(O)cc2)[C@@]12C(=O)N(C(=O)OCCOC)c1ccc(C#CCNC(N)=O)cc12	0.155
COCCOC(=O)N1C(=O)[C@@]2(c3cc(C#CCCO)ccc31)[C@H](C(=O)N1CCCCCCC1)[C@H]1C(=O)O[C@H](c3ccccc3)[C@H](c3ccccc3)N1[C@@H]2c1ccc(OCCO)cc1	1.26
COC(=O)[C@@]1(CCC(=O)OC(C)(C)C)N=C(c2ccc(OCCCO)cc2)O[C@H]1c1ccccc1N=[N+]=[N-]	-0.436
CCCCCN1CC=CC23O[C@@H]4/C=C\CCC(C)OC(=O)C4[C@H]2C(=O)N(C(C)CO)[C@@H]3C1=O (stereo not given in full)	-0.388
Cc1ccc(S[C@]2(C(=O)NC3CC3)CC(=O)N(Cc3ccccc3)[C@@H]2c2ccc(CO)cc2I)cc1	-0.682
O=C1NC(=O)C2C1C=CC(C(O)c1cccs1)N2Nc1ccc(Cl)cc1Cl (stereo not given)	-0.352
C=CCC(OC(C)=O)[C@@H]1[C@@H](N(Cc2ccc(-c3ccccc3)cc2)C(=O)c2cccc3ccccc23)c2cc(OCCCO)ccc2N1C(=O)c1ccc(-c2ccccc2)cc1 (stereo not given in full)	0.111
CCOC(=O)C[C@H]1[C@H](OC(=O)c2ccc(C(=O)c3ccccc3)cc2)[C@@H](NC(=O)c2ccccc2)c2cc(OCCCO)ccc2N1C(=O)c1ccc2ccccc2n1	-0.284
COc1cc2c(cc1O)C(C1CC1)N(Cc1sc3ccccc3c1Cl)CC2 (stereo not given)	0.185
